# Results as given in ChEMBL document CHEMBL4513216, “Probing the Open Global Health Chemical Diversity Library for Multistage-Active Starting Points for Next-Generation Antimalarials” (ACS Infect Dis, 2020).
# In all, about 65,000 compounds went through this assay and about 2,100 (3.2%) showed an effect of 50% or more. The median lay at about -52%. The sample as a whole holds a higher share of strong results than the screen did.
# System: Plasmodium falciparum
# Test: Screen against P. falciparum Asexual Blood Stage (ABS), at 5uM
# Type: functional, Dd2
# Settings: tested at 5 uM
row,SMILES,INHIBITION
1,CC1CCN(CCNC(=O)c2ccn(-c3ccc(F)cc3)n2)CC1,60.9%
2,COCC(=O)N1CCC2(CCC2NS(=O)(=O)c2ccccc2)CC1 (stereo not drawn),-23.9%
3,COCCNc1ccc(-c2noc([C@@H]3CCCN3)n2)cn1,39.8%
4,Cc1ccc2c(c1)CN(C(=O)c1ccccc1F)C(CN(C)C)CO2 (stereo not drawn),50.4%
5,CC(Nc1nc(-c2ccccc2)nc2c1CCNCC2)c1nccs1 (stereo not drawn),52.7%
6,Cc1ccc(CN(CCCO)Cc2nc3ccccc3[nH]2)s1,-76.9%
7,N#Cc1cccc(C(=O)N2CCN(c3ncccn3)CC2)c1,-150%
8,N#CCCCOc1cccnc1NC(=O)Cc1ccccc1F,-150%
9,Cc1nc(CN(C)CC2CCCN(CCc3ccc(Cl)cc3)C2)n(C)n1 (stereo not drawn),54.3%
10,COc1ccc(NC(=O)CNc2ccc(Br)cc2F)cc1,-68.8%
11,Cc1nn(C)cc1-c1cc(C(F)(F)F)nn1CCC#N,-167%
12,CN(Cc1ccco1)C[C@H]1OC[C@@H]2CCN(Cc3ccsc3)C[C@@H]21,67.3%
13,Cc1ccc(-c2cc(C(=O)NCCCc3csc(N)n3)[nH]n2)o1,22%
14,CN(C)CCN1C(=O)CCC12CCCN(C(=O)CC1CC1)CC2 (stereo not drawn),-26.4%
15,Cc1ccc(Nc2nccc(C3CCCN(CC(=O)N(C)C)C3)n2)nc1 (stereo not drawn),-3.51%
16,Cc1occc1C(=O)N1C[C@@H]2OCCN(CCN3CCCC3)[C@@H]2C1,-86.8%
17,CCOc1ncccc1CNC(=O)Nc1ccc(CC)cc1,-138%
18,Cc1cccc2c1OCCC2NCc1c(C)nn(C)c1N(C)C (stereo not drawn),0.635%
19,COCCOc1ccc(C(=O)N[C@@H]2CNCCC[C@H]2O)cc1,-9.34%
20,O=C(C1CCOCC1)N1CCC(OCc2cccnc2)CC1,-110%
21,Cc1noc(-c2ccnc(Oc3ccc(CN4CCCC4)cc3C)c2)n1,53.3%
22,COc1cccc(Cn2cc(N3C(=O)CCC3=O)cn2)c1,-83.8%
23,COCCNCc1cc2c(C)cc(C)cc2n2c(=O)n(C)nc12,-43%
24,O=C(c1ccc(COc2ccc(Cl)cc2)o1)N1N=CCC1(O)C(F)(F)F (stereo not drawn),-121%
25,Cc1nc2cc(C3CCN(Cc4ccccc4F)C3)nn2c(O)c1C (stereo not drawn),50.3%
26,O=C(NCc1ccco1)[C@@H]1CC[C@@H]2[C@@H](CCN2Cc2ccc(F)cc2)O1,67.2%
27,COc1cccc(CN(C)C(=O)c2ccc(NC(C)=O)s2)c1OC,-83.5%

row,SMILES,INHIBITION
1,CN(C)S(=O)(=O)NC1CCCc2c1cnn2-c1ccc(C(C)(C)C)cc1 (stereo not drawn),-174%
2,Cc1ccc(N2CCCC(NCc3ccccn3)C2)nn1 (stereo not drawn),-71.8%
3,Cc1noc(NC(=O)c2cccc(Br)c2)n1,-81.9%
4,Cc1cccc(N2CC[C@H]3CO[C@H](CN(C)Cc4ccco4)[C@H]3C2)n1,50.7%
5,O=C(c1cnc(C2CC2)nc1)N1CCCC(c2nccs2)C1 (stereo not drawn),-138%
6,O=C(NC1CCCN(c2ccccc2Cl)C1)c1c[nH]nn1 (stereo not drawn),-144%
7,CCn1ccnc1C1CCCN(c2nccc3ccccc23)C1 (stereo not drawn),30.8%
8,Cc1ccc(C(=O)NCCCNS(C)(=O)=O)cc1-n1cccc1,-137%
9,O=C(c1cccc(Cn2ccnc2)c1)N1CCCC(n2ccnc2)C1 (stereo not drawn),-59.1%
10,Cc1nc(C2CCCN2C(=O)COc2ccccc2)ncc1C(N)=O (stereo not drawn),-61%
11,O=C(c1cc(-n2cccn2)ccc1Cl)N1CCCC(N2CCCC2)C1 (stereo not drawn),65.8%
12,CCCn1ncc(CN2C[C@@H]3CCCN3C[C@@H]2CCSC)c1C,29.3%
13,CNc1cncc(C2CCN(C(=O)c3coc(C)n3)CC2)n1,-43%
14,O=C1N(Cc2cccc(F)c2F)CCCC1(O)CNCc1ccccc1 (stereo not drawn),61.9%
15,Clc1cc(Cl)cc(OCCN2CCC(n3cncn3)CC2)c1,33.8%
16,Cc1nc(CN2CCc3ncnc(C)c3CC2)cs1,-152%
17,CN(Cc1cccc(C(N)=O)c1)c1ncc(C#N)cc1Cl,-76.1%
18,CCc1nccn1-c1nccnc1C1CCN(C(=O)COC)CC1,-25.8%
19,Cc1ccc(CN(Cc2cccnc2)C2CC(C)(C)NC(C)(C)C2)s1,69.6%
20,O=C(c1cnco1)N1CCC(Cc2cnc3ccccc3c2)CC1,-56.6%
21,Cc1nc(O)c2nnn(C[C@H]3CCCN3C(=O)c3ccccc3C)c2n1,-51%
22,CCOc1ncccc1CNCc1c(C(C)C)nn(C)c1N(C)C,-7.19%
23,COCCC(=O)N1CCCC2(CCC(=O)N2CCOC)CC1 (stereo not drawn),-122%
24,Cc1ccc(N2N=C(C(=O)N(C)Cc3ccco3)NCC2=O)cc1,-13.2%
25,CN(Cc1ccccc1)CC1CC2(CO1)CN(Cc1nccs1)C2 (stereo not drawn),6.81%
26,CCc1nnc2n1CCN(C(C(=O)NC1CC1)c1ccccc1)C2 (stereo not drawn),-119%
